From the supplement of paper PMC11001985

compound: C#CCNC(=O)CCSSCCC(=O)NCCc1ccc(C=O)c(C=O)c1; assay: lysine labeling ratio R10:1 (500 µM / 50 µM probe), SILAC-ABPP in living cells; higher = lower intrinsic lysine reactivity toward the probe, active = 2 or less; details: HeLa; probe concentrations 500 vs 50 µM
Summary of the method: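 For each lysine, R is the median over forward and reverse replicates of the filtered median MS1 peptide ratio of high probe to low probe. The probe, an alkyne-tagged, disulfide-linked lysine probe, was given at 500 µM or 50 µM to living SILAC light and heavy HeLa cells in PBS at room temperature, with label swaps. Values are capped at 20.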

Sequence of UniProt Q9BVC6 (Q9BVC6 whole entry): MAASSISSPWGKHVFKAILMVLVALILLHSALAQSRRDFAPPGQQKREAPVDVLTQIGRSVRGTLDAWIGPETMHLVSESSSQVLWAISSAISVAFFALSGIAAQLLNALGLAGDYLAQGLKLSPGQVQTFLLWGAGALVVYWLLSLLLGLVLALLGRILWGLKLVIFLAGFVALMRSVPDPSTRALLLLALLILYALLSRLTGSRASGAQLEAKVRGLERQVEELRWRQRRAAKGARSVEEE
Sequence of UniProt O60245 (O60245 whole entry): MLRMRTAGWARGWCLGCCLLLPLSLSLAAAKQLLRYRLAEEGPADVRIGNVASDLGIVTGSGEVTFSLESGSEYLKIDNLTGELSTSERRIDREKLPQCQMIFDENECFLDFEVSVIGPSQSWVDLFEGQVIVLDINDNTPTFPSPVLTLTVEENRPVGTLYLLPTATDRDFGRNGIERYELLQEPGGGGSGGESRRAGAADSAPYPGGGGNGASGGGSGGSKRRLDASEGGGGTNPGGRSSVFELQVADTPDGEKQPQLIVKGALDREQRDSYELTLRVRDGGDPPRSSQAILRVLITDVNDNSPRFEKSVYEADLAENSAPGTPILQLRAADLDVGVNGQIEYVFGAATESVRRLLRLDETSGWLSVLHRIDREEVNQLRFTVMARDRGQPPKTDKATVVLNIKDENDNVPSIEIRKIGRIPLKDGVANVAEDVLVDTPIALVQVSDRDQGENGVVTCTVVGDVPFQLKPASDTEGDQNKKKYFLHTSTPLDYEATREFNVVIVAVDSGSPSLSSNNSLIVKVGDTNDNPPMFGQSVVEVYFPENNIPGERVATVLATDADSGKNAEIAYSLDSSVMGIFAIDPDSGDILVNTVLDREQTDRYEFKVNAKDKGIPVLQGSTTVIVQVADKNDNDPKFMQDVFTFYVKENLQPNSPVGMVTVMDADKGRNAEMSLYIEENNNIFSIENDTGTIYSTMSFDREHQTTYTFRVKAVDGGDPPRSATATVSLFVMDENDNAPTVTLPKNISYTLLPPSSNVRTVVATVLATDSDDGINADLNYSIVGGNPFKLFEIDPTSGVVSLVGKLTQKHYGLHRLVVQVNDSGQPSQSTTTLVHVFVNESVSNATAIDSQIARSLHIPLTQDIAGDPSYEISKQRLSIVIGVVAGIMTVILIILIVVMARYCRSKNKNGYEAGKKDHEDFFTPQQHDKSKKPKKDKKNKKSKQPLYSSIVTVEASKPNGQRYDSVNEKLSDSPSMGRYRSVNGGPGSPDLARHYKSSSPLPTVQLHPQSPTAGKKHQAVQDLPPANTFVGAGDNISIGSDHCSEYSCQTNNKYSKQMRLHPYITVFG
Sequence of UniProt Q12797 (Q12797 whole entry): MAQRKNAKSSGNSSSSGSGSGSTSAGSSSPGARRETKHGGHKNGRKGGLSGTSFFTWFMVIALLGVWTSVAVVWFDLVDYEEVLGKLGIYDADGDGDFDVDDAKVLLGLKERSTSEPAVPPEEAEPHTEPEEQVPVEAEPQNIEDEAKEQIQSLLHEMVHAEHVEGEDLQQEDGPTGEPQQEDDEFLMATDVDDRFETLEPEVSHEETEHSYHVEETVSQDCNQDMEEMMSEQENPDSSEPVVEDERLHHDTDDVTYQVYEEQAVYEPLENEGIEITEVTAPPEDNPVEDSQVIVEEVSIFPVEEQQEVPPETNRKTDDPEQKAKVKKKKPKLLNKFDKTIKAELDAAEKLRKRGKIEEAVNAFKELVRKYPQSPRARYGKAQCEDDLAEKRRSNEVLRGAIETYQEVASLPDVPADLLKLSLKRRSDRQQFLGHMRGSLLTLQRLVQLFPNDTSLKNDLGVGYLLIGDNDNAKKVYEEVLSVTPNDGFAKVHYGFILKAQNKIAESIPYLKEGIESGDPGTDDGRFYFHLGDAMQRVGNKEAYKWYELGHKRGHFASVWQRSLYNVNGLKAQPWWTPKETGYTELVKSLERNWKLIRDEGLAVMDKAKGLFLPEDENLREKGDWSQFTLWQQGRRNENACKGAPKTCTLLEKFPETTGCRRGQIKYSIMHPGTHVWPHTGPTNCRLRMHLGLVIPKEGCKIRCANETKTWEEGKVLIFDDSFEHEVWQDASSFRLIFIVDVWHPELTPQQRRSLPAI
Sequence of UniProt P15509 (P15509 whole entry): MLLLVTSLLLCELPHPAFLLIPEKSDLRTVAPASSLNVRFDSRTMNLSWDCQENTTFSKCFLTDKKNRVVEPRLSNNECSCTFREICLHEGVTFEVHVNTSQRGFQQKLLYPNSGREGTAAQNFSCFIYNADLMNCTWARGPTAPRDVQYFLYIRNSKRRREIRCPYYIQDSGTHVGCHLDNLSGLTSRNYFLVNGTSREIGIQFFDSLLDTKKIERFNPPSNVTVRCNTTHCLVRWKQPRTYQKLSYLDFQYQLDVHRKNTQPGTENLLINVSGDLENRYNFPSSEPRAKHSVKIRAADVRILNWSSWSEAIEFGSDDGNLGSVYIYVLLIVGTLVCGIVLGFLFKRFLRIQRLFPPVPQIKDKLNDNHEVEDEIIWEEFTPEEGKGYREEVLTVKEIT
Sequence of UniProt P11717 (P11717 whole entry): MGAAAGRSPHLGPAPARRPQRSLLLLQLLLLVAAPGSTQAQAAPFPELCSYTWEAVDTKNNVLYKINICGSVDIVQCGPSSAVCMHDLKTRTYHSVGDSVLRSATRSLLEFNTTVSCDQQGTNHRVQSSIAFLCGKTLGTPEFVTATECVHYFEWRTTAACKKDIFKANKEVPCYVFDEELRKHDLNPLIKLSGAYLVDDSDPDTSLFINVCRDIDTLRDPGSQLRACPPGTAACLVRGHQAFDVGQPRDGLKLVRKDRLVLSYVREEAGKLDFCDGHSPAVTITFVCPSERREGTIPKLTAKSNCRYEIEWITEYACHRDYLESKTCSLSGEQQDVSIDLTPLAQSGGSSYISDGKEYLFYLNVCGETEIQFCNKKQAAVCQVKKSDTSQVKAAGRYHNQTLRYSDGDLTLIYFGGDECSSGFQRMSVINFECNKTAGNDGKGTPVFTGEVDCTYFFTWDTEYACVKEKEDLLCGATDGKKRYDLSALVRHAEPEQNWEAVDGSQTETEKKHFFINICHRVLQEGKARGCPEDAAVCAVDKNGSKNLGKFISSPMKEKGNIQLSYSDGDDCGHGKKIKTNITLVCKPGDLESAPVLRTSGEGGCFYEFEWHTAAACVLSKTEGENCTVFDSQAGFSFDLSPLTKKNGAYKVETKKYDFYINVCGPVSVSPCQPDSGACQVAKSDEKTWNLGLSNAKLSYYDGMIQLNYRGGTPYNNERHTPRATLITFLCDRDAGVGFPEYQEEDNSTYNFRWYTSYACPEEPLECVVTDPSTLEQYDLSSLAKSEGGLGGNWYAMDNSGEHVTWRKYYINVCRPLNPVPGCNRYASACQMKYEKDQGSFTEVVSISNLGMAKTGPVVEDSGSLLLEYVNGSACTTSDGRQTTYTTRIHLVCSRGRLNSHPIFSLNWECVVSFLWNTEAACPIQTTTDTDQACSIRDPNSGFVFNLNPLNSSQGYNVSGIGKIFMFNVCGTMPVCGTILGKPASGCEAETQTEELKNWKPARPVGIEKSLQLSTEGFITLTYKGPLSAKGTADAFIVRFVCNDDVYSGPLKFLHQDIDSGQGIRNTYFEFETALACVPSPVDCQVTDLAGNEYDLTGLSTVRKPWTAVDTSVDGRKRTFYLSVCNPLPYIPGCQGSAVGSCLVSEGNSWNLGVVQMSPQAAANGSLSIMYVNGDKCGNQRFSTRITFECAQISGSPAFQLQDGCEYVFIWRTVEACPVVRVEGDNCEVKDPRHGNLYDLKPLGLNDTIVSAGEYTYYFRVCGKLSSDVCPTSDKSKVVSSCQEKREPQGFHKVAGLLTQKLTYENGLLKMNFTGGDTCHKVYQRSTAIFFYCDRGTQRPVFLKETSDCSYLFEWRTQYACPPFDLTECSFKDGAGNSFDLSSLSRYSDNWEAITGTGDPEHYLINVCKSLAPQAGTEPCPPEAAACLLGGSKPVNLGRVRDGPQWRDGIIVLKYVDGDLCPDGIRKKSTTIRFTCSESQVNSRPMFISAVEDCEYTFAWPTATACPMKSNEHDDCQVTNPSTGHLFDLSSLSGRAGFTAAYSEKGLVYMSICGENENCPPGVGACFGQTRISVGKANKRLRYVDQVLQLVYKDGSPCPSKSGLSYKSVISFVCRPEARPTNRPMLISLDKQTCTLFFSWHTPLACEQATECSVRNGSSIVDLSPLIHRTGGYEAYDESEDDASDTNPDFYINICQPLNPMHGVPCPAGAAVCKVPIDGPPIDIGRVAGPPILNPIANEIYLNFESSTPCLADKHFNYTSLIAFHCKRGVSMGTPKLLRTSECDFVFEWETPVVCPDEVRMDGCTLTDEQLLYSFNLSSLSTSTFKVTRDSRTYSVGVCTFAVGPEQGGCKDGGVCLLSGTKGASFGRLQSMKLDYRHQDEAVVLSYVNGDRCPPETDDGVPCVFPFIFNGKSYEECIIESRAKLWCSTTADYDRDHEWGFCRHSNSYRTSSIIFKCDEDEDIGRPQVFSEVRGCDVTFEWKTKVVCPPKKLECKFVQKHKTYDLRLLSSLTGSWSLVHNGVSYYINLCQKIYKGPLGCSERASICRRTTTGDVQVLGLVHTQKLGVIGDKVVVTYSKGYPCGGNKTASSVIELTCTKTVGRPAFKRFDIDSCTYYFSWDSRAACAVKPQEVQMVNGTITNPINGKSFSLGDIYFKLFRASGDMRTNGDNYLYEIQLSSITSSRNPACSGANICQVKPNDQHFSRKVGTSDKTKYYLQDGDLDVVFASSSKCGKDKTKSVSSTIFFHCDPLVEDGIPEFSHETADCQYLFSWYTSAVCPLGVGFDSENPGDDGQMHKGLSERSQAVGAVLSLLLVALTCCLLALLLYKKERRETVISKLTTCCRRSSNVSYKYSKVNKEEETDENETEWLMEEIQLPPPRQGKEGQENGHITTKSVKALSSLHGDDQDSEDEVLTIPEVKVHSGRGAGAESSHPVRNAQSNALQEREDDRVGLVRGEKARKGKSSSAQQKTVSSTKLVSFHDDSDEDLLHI

Lysine labeling ratio R10:1, inactive:
ITGB5 (lysine site: K170) (UniProt P18084) 3.44
ATP1B1 (lysine site: K216) (UniProt P05026) 4.23
SFN (lysine site: K49) (UniProt P31947) 5.33
PDCD6IP (lysine site: K303) (UniProt Q8WUM4) 2.47
MSN (lysine site: K514) (UniProt P26038) 3.78
STMN1 (lysine site: K126) (UniProt P16949) 2.8
ASPH (lysine site: K552) (UniProt Q12797) 4.2
UniProt Q15149 (lysine site: K1996) 3.69
ROBO1 (lysine site: K304) (UniProt Q9Y6N7) 3.14
INSR (lysine site: K511) (UniProt P06213) 2.12
HSP90B1 (lysine site: K630) (UniProt P14625) 2.66
SEMA3C (lysine site: K391) (UniProt Q99985) 4.13
SPTBN1 (lysine site: K1913) (UniProt Q01082) 4.33
NLRX1 (lysine site: K301) (UniProt Q86UT6) 2.38
DDX5 (lysine site: K80) (UniProt P17844) 3.64
GALNT2 (lysine site: K103) (UniProt Q10471) 2.75
SLC25A5 (lysine site: K23) (UniProt P05141) 3.58
TMEM109 (lysine site: K46) (UniProt Q9BVC6) 3.23
UniProt Q13620 (lysine site: K903) 3.24
SLC25A13 (lysine site: K487) (UniProt Q9UJS0) 4.12
UniProt O60245 (lysine site: K223) 5.15
RPL3 (lysine site: K356) (UniProt P39023) 2.08
TKT (lysine site: K16) (UniProt P29401) 2.68
LDHA (lysine site: K155) (UniProt P00338) 2.54
TMEM109 (lysine site: K215) (UniProt Q9BVC6) 3.67
HEG1 (lysine site: K1073) (UniProt Q9ULI3) 3.38
HNRNPC (lysine site: K170) (UniProt P07910) 2.35

Lysine labeling ratio R10:1, active:
CAPZB (lysine site: K237) (UniProt P47756) 1.4
UniProt P61978 (lysine site: K219) 0.79
ITGB1 (lysine site: K238) (UniProt P05556) 1.34
CSF2RA (lysine site: K108) (UniProt P15509) 0.663
PIEZO1 (lysine site: K2372) (UniProt Q92508) 1.09
CCT4 (lysine site: K29) (UniProt P50991) 1.71
CDCP1 (lysine site: K396) (UniProt Q9H5V8) 0.987
METTL7A (lysine site: K210) (UniProt Q9H8H3) 1.36
DNAJA3 (lysine site: K391) (UniProt Q96EY1) 1.5
HNRNPM (lysine site: K698) (UniProt P52272) 0.67
IGF2R (lysine site: K1230) (UniProt P11717) 1.74
UniProt P62899 (lysine site: K31) 1.97
ARHGDIA (lysine site: K52) (UniProt P52565) 1.66
